# Measured values: PubChem BioAssay
# The source made the active and inactive calls.
# Key:
# [1] = system: Plasmodium falciparum Sir2 (PF13_0152, Sir2A); test: Plasmodium falciparum Sir2A binding compounds – biochemical, small-molecule microarray, 635 nm fluorescence, primary screen (AID 1098); details: fluorescence 635 nm, higher = more signal;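 also: score merges spot fluorescence intensity with its signal-to-noise ratio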
# [2] = probe aDKK1 binding to arrayed compounds – biochemical, biotinylated probe, 635/667 nm fluorescence, primary screen (AID 1099); details: small-molecule microarray, higher = more signal;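 also: score merges 667nm spot fluorescence with signal to noise across triplicate slides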
# [3] = probe aCHRDL2 binding to arrayed compounds – biochemical, biotinylated probe, 635/667 nm fluorescence, primary screen (AID 1100); details: small-molecule microarray, higher = more signal
# [4] = change in splice reporter luminescence, either direction, cell-based, HEK293, spliceosome inhibition project, primary screen (AID 1101); details: HEK293 splicing luciferase reporter, 24 h, higher = more signal, called active from +8 up or from −8 down;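 also: HEK293 cells carrying a splicing-competent luciferase reporter gene; test concentration not given here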
# [5] = biological target: Fibroblast growth factor 10 (Homo sapiens) (UniProt O15520); test: compounds binding fibroblast growth factor 10 – biochemical, small-molecule microarray, 635 nm fluorescence, primary screen (AID 1102); details: FGF10 binding, fluorescence 635 nm, higher = more signal
# Chain of Fibroblast growth factor 10 (Homo sapiens) (O15520 whole entry, looked up): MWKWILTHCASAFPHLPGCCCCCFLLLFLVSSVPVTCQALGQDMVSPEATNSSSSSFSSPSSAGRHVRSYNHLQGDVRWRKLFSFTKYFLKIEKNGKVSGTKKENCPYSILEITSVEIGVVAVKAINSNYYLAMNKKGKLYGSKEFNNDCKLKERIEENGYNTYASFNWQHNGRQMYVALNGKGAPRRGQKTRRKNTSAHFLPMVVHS
# [6] = system: glycogen synthase kinase-3 (GSK3A per assay name; protocol says GSK3B); test: compounds binding glycogen synthase kinase-3 – biochemical, small-molecule microarray, 635 nm fluorescence, GSK3A, primary screen (AID 1103); details: fluorescence 635 nm, higher = more signal; also: the record names both GSK3A and GSK3B
# [7] = biological target: Epidermal growth factor receptor (Homo sapiens) (UniProt P00533); test: compounds binding epidermal growth factor receptor – biochemical, small-molecule microarray, 635 nm fluorescence, primary screen (AID 1104); details: EGFR binding, higher = more signal;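 also: score merges 667 nm emission intensity with spot signal to noise over triplicate slides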
# Chain of Epidermal growth factor receptor (Homo sapiens) (P00533 whole entry, looked up): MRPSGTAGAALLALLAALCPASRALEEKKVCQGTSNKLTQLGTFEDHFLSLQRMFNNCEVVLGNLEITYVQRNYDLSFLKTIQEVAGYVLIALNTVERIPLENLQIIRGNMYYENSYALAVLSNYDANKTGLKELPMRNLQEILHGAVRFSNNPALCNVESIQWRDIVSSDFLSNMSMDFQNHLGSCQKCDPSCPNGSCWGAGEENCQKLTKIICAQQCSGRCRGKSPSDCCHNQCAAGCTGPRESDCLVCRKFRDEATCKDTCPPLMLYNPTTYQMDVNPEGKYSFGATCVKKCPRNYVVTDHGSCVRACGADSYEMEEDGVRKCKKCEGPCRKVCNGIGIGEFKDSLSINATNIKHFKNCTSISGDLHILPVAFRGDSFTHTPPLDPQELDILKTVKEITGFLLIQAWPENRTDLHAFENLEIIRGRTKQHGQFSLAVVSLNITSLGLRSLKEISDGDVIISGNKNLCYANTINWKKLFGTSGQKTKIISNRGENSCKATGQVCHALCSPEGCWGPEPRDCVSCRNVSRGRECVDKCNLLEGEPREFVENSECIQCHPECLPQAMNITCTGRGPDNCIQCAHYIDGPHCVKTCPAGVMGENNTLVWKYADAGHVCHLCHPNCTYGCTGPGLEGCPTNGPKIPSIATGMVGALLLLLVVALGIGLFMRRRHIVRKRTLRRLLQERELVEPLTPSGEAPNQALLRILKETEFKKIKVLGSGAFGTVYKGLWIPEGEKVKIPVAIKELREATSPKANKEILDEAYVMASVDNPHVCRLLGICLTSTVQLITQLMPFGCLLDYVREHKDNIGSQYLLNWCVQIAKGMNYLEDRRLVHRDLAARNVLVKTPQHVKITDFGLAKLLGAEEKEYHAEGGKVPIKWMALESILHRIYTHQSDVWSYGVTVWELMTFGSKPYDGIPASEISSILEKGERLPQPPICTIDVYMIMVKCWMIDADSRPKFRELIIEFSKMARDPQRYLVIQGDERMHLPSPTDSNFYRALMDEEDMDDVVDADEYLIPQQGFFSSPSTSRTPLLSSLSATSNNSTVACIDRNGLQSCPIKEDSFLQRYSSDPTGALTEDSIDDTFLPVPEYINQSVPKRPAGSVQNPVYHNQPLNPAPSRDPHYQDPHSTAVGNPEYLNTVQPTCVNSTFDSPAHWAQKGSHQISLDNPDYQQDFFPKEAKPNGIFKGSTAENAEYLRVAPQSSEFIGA
# [8] = biological target: Follistatin-related protein 3 (Homo sapiens) (UniProt O95633); test: compounds binding follistatin-related protein 3 – biochemical, small-molecule microarray, 635 nm fluorescence, primary screen (AID 1105); details: FSTL3 binding, higher = more signal;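 also: score merges emission near 667 nm and signal to noise per printed spot across three slides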
# Chain of Follistatin-related protein 3 (Homo sapiens) (O95633 whole entry, looked up): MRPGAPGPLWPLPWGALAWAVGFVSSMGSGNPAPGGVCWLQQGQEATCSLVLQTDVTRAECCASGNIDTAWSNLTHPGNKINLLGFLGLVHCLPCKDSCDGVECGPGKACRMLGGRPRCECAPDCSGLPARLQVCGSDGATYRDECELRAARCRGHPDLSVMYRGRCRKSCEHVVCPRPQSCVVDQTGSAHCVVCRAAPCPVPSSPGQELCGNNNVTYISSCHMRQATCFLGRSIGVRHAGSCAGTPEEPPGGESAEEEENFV
# [9] = biological target: Dickkopf-related protein 1 (Homo sapiens) (UniProt O94907); test: small molecules binding DKK1 protein – biochemical, small-molecule microarray, 635 nm fluorescence scan, primary screen (AID 1106); details: higher = more signal;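 also: score merges emission near 667 nm with signal to noise over three replicate slides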
# Chain of Dickkopf-related protein 1 (Homo sapiens) (O94907 whole entry, looked up): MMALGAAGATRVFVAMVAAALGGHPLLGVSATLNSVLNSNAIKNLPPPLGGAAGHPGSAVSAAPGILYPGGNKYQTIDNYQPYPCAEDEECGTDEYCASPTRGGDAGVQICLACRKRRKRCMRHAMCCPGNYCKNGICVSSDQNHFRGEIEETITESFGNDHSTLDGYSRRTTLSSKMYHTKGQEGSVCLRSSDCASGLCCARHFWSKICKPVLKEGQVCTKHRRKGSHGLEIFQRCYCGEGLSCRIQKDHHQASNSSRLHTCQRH
# [10] = system: Inhibin beta A chain (activin A); test: small molecules binding activin A – biochemical, small-molecule microarray, 635 nm fluorescence scan, primary screen (AID 1107); details: INHBA, higher = more signal;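 also: mouse activin A protein probed at 4.33 µg/mL on printed slides; score merges bound-protein fluorescence near 667 nm with spot signal-to-noise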
# [11] = system: Human papillomavirus type 1a protein E7 (residues 44-93); test: small molecules binding HPV E7 44-93 – biochemical, small-molecule microarray, residues 44-93, 635 nm fluorescence, primary screen (AID 1108); details: fluorescence 635 nm, higher = more signal;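 also: E7 fragment applied at 1 µg/mL in TBST for 1 h at 4 C; score combines spot fluorescence with its signal to noise ratio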
# [12] = hepatitis C replication reporter changes, two-sided – Huh7 cells, luciferase reporter, HCV replication inhibitor project, primary screen (AID 1109); details: Huh7 HCV replicon luciferase reporter, 48 h; higher = more signal;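 also: huh7 hepatoma cells harbouring a luciferase neomycin HCV replicon reporter; luciferase luminescence as measure of HCV replicon replication; test concentration not given here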
# [13] = biological target: Left-right determination factor 2 (Homo sapiens) (UniProt O00292); test: small molecules binding LEFTY2 protein – biochemical, small-molecule microarray, 635 nm fluorescence scan, primary screen (AID 1110); details: higher = more signal
# Chain of Left-right determination factor 2 (Homo sapiens) (O00292 whole entry, looked up): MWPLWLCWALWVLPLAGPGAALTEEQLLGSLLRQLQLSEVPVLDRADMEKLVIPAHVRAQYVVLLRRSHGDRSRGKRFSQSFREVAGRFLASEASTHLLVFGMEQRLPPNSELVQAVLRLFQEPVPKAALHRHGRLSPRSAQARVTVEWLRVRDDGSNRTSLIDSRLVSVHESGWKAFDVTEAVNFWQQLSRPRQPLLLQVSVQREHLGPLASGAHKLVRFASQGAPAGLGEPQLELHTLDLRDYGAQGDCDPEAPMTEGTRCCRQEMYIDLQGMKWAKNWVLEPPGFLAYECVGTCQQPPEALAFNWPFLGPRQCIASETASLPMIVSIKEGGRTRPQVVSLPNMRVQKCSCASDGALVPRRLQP
# [14] = biological target: Calmodulin-1 (Homo sapiens) (UniProt P0DP23); test: small molecules binding calmodulin-1 with EGTA – biochemical, small-molecule microarray, Cy5-labelled CALM1, profiling panel (AID 1111); details: Cy5-CALM1 binding fluorescence, higher = more signal;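 also: labelled calmodulin applied in Tris saline Tween buffer holding calcium plus EGTA and DTT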
# [15] = biological target: Calmodulin-1 (Homo sapiens) (UniProt P0DP23); test: small molecules binding Ca-loaded calmodulin-1 – biochemical, small-molecule microarray, Cy5-labelled CALM1, plus calcium, artefact control for SMM control-protein annotation, profiling panel (AID 1112); details: Cy5-CALM1 binding fluorescence, higher = more signal;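 also: score merges spot fluorescence with signal to noise from triplicate slides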
# [16] = probe aWnt5a binding to arrayed compounds – biochemical, biotinylated probe, 635/667 nm fluorescence, primary screen (AID 1113); details: small-molecule microarray, higher = more signal;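 also: score merges 667 nm fluorescence intensity with signal-to-noise per printed feature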
# [17] = probe aShh binding to arrayed compounds – biochemical, biotinylated probe, 635/667 nm fluorescence, primary screen (AID 1114); details: small-molecule microarray, higher = more signal;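 also: probe is biotin-labelled aShh protein from a stem cell growth factor screen; measures binding of labelled protein to compounds printed on the slide; score merges feature fluorescence at 667 nm with signal-to-noise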
# [18] = probe aNog binding to arrayed compounds – biochemical, biotinylated probe, 635/667 nm fluorescence, primary screen (AID 1115); details: small-molecule microarray, higher = more signal;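 also: probe is biotinylated aNog protein used at 0.15 µg/mL for 1 h at 4 C; z-score combines 667 nm fluorescence of each spot with its signal to noise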
# [19] = biological target: Torsin-1A-interacting protein 1 (Homo sapiens) (UniProt Q5JTV8); test: compound microarray binding of lysate hLAP1 – cell lysate, small-molecule microarray, COS7 lysate, 635/667 nm fluorescence, primary screen (AID 1116); details: 635 nm fluorescence, higher = more signal
# Chain of Torsin-1A-interacting protein 1 (Homo sapiens) (Q5JTV8 whole entry, looked up): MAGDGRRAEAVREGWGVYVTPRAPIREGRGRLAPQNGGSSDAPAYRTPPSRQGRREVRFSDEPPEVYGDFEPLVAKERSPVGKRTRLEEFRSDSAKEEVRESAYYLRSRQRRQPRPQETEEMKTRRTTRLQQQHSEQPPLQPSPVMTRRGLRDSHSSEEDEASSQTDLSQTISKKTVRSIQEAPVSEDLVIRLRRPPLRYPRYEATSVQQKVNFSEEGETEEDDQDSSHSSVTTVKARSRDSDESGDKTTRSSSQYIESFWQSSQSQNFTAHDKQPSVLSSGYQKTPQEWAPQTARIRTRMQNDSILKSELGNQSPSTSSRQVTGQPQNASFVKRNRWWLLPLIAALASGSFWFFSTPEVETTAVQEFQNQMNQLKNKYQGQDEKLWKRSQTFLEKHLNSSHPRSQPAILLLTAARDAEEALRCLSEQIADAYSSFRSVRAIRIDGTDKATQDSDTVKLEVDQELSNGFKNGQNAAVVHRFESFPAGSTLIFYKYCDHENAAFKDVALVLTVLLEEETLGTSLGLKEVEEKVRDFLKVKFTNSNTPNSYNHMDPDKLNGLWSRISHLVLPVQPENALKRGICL
# [20] = biological target: Alpha-bungarotoxin (Bungarus multicinctus) (UniProt P60615); test: compounds binding labelled alpha-BTX control protein – biochemical, small-molecule microarray, Alexa647 label, 635/667 nm fluorescence, artefact control for SMM control protein annotation, profiling panel (AID 1117); details: alpha-BTX-A647 binding fluorescence, higher = more signal
# Chain of Alpha-bungarotoxin (Bungarus multicinctus) (P60615 whole entry, looked up): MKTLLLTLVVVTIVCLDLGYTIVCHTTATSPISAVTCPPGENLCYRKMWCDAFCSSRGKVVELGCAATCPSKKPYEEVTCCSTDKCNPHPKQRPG
SMILES,composite z-score [1],composite z-score [2],composite z-score [3],z-score [4],composite z-score [5],composite z-score [6],composite z-score [7],composite z-score [8],composite z-score [9],composite z-score [10],composite z-score [11],z-score [12],composite z-score [13],composite z-score [14],composite z-score [15],composite z-score [16],composite z-score [17],composite z-score [18],composite z-score [19],composite z-score [20]
C=CCC(OC(C)=O)[C@@H]1[C@@H](N(Cc2cc3ccccc3o2)C(=O)c2ccc(C)cc2)c2cc(OCCCO)ccc2N1C(=O)c1ccc(-c2ccccc2)cc1 (stereo not given in full),-0.433,-0.228,0.118,-3.23 (inactive),0.161,-0.291,0.0009,0.363,0.111,1.32,0.182,-1.67,0.36,-0.259,0.544,-0.0529,0.0141,-0.374,0.285,0.169
CN(C)CCCC[C@@H]1NC(=O)[C@@H]2C[C@H](C(=O)NCCCCCCN)[C@H](c3ccc(O)cc3)N2C1=O,0.812,1.46,0.848,-0.0228 (inactive),0.987,1,0.734,0.849,1.05,1.41,1.42,-0.379,0.984,0.98,1.02,0.178,0.584,-0.172,1.7,0.629
CC(C)[C@H]1COC(=O)N1C(=O)[C@H]1[C@@H](c2ccccc2)N(c2ccccc2)O[C@@H]1C,0.22,-0.139,-0.273,0.145 (inactive),0.521,0.474,0.218,1.04,0.517,0.264,0.359,-0.383,0.729,0.35,-0.434,-0.1,-0.206,0.0373,0.15,0.107
CC1CC/C=C\[C@H]2OC34C=CCN(CCN5CCOCC5)C(=O)[C@H]3N(CCCCCO)C(=O)[C@@H]4C2C(=O)O1 (stereo not given in full),-0.31,-0.605,-0.824,-0.282 (inactive),-0.352,-0.444,-0.559,-0.507,-0.0732,1.01,-1.78,0.824,0.0111,-1.87,-1.59,-0.224,-0.0769,-0.321,-0.595,-1.06
CCCCN1CC=CC23O[C@@H]4C=CCCOC(=O)C4[C@H]2C(=O)N(CCCO)[C@@H]3C1=O (stereo not given in full),-1.07,-0.132,-0.114,-1.21 (inactive),-0.649,-1.12,-0.597,-0.739,-0.0604,0.824,-0.73,-1.1,-0.513,-0.479,-0.503,-0.196,-0.2,-0.0784,-0.643,-1.13
COc1c(C)cc(-c2cc3c(c(-c4ccccc4)n2)[Si](C(C)C)(C(C)C)O[C@H]3c2ccccc2)cc1C,-0.14,-0.16,-0.327,0.139 (inactive),0.397,0.02,0.0111,0.168,0.211,0.0244,-0.217,-0.526,-0.009,-0.0867,-0.24,-0.006,-0.147,-0.482,0.38,0.614
CCCCCN1CC=CC23O[C@@H]4C=CCCOC(=O)C4[C@H]2C(=O)N(CCCO)[C@@H]3C1=O (stereo not given in full),1.06,-0.117,-0.141,-0.588 (inactive),-0.0549,-0.452,-0.928,-0.344,0.0124,-0.166,-0.337,-0.726,-0.43,-0.162,-0.591,-0.198,-0.283,-0.0125,-0.643,-0.546
[N-]=[N+]=NCc1ccccc1[C@H]1OC(c2ccc(OCCCO)cc2)=N[C@@]1(Cc1ccccc1)C(=O)NCC(O)CO (stereo not given in full),1.27,0.847,1.21,-0.807 (inactive),0.782,1.27,-0.187,-0.751,-0.651,0.33,1.13,-1.38,-0.524,1.52,0.564,0.507,0.128,1.9,1.51,0.131
O=C(NCC(O)CO)[C@@]1(Cc2ccccc2)COC(c2ccc(OCCCO)cc2)=N1 (stereo not given in full),-0.509,0.549,0.536,0.138 (inactive),-0.309,-0.546,-0.198,-1.21,-0.92,0.656,0.422,-0.992,-0.483,0.77,1.11,-0.0704,-0.283,-0.134,0.561,-0.363
CC(=O)N1Cc2ccccc2C[C@@]2(N=C(c3ccc(OCCCO)cc3)O[C@H]2c2ccccc2)C1=O,1.54,0.927,0.82,-2.97 (inactive),1.16,1.09,0.361,1.19,0.653,1.03,0.671,-2.83,0.587,1.26,0.465,-0.0051,0.0895,0.909,2.05,2.37
CC(C)CNC(=O)[C@@]1(C)c2ccccc2C(=O)N(C(C)C)[C@H]1c1ccc(CO)cc1,1.09,0.0084,0.567,-0.0251 (inactive),-1.42,-1.29,-0.741,-0.542,-0.854,1.26,-1.4,-1.13,-0.243,-0.489,-0.577,-0.191,-0.375,-0.524,-0.181,-0.018
COC(=O)[C@@]1(Cc2ccc(OC)cc2)[C@H]2c3cc(C(=O)N(C)C)n(Cc4ccc(OC)c(OC)c4)c3C[C@H]2CN1C(=O)c1ccccc1,0.851,0.476,1.16,-2.25 (inactive),0.81,1.28,0.149,0.943,-0.649,0.807,1.46,-1.09,0.0549,1.8,1.08,0.294,0.173,1.03,1.15,1.73
